According to ChEMBL document CHEMBL1157539, “Thousands of chemical starting points for antimalarial lead identification” (Nature, 2010):

System: Plasmodium falciparum
Experiment: GSK_TCMDC: Inhibition of Plasmodium falciparum Dd2 in whole red blood cells, using parasite LDH activity as an index of growth. Test compounds present at 2uM
Type: functional

Row | Structure (SMILES) | Inhibition [%]
1 | Cc1cc(N[C@@H](Cc2ccccc2)C(=O)NCCCOC(C)C)nc(NCC2CCCCC2)n1.O=C(O)C(F)(F)F | 25
2 | CC(C)c1cccc(C(C)C)c1NC(=O)NNC(=O)c1ccc(CCN2CCC(c3nc(COCC(F)(F)F)c(-c4ccc(F)cc4)o3)CC2)cc1 | 34
3 | O=C(NCCCCN1CCC(c2ccc([N+](=O)[O-])cc2)CC1)c1ccc(NC(=O)c2ccc(Cl)cc2)cc1 | 55
4 | Oc1ccc(Cl)cc1-c1cc(C(F)(F)F)nc(-c2ccccc2)n1 | 92
5 | N#Cc1ccc(N(CCNS(=O)(=O)c2cc(Br)c(Cl)s2)Cc2ccccc2C(F)(F)F)cc1C(F)(F)F | 57
6 | O=[N+]([O-])c1ccc(N/C(=N\c2ccccc2Br)NCCOc2ccccc2)c(O)c1 | 70
7 | O=C(Cc1c[nH]cn1)Nc1cccc(-c2cccc(-c3nc4cc(F)ccc4[nH]3)c2)c1 | 97
8 | Cc1ccccc1CNc1noc(-c2sccc2Br)n1 | 88
9 | COc1ccc(-c2nc3cc4ccccc4nc3[nH]2)c(OCC(O)CNC(C)C)c1.Cl (configuration not stated) | 96
10 | COc1cc2c(cc1OC)CN(c1cc(N)c3cc(OC)c(OC)cc3n1)CC2.CS(=O)(=O)O | 99
11 | CCCCn1c(Sc2ccc(C#N)c([N+](=O)[O-])c2)nnc1-c1cccc(Cl)c1 | 87
12 | O=C(Nc1cc(C(F)(F)F)ccc1Cl)c1ccc(Cn2cc(Br)cn2)cc1 | 67
13 | Cc1cc(N[C@@H](Cc2ccccc2)C(=O)NCCOc2ccccc2)nc(NCCc2ccc(F)cc2)n1.O=C(O)C(F)(F)F | 86
14 | CCOC(=O)c1ccc(Nc2cc(Nc3ccc(C(=O)OCC)cc3)nc(C)n2)cc1 | 33
15 | Cc1nc(N)nc(N)c1OCCCCOc1ccccc1.Cl.O | 4
16 | Cc1cc(N[C@@H](Cc2ccccc2)C(=O)NCCc2ccccc2)nc(NCCc2cccs2)n1.O=C(O)C(F)(F)F | 84
17 | Cc1cc(N[C@@H](Cc2ccccc2)C(=O)Nc2ccccc2)nc(NCCc2ccccc2)n1.O=C(O)C(F)(F)F | 87
18 | CCOC(=O)c1c(CCc2ccc(C(F)(F)F)cc2)nc2c(c1-c1ccc(C(=O)N[C@@H](C)c3ccncc3)cc1)C(=O)N1CCC[C@@H]21 | 68
19 | Br.C=CCc1cc(Br)ccc1OCCCON1C(N)=NC(N)=NC1(C)C | 97

Row | Structure (SMILES) | Inhibition [%]
20 | CC(=O)Nc1ccc(OCCCN(Cc2ccccc2OC(F)(F)F)c2ccc(C(F)(F)F)c(C#N)c2)c(Cl)c1 | 80
21 | COc1cc(C(=O)Nc2cccc(-c3nc4ccccc4[nH]3)c2)ccc1OC(C)=O | 37
22 | CCN1CCc2nc3ccccc3c(C(=O)Nc3ccc(C#N)cc3)c2C1 | 72
23 | COc1ccc(COc2c(OC)cc(Cc3cnc(N)nc3N)cc2OC)cc1 | 23
24 | O=C(Nc1ccc(Cl)cc1)Nc1ccc(-c2cccc(-c3nc4cc(F)ccc4[nH]3)c2)cc1 | 96
25 | O=C(O)C(F)(F)F.c1cncc(CCNCc2cccc(-c3ccc(-c4nc5ccccc5[nH]4)s3)c2)c1 | 97
26 | NC1CCN(c2nc(NCCCc3ccc(O)cc3)nc(NCc3ccccc3-c3ccccc3)n2)CC1.O=C(O)C(F)(F)F | 45
27 | COc1ccc(-c2cccc(NC(=O)c3cccc(C#N)c3)c2)cc1CN1CCCC1.O=C(O)C(F)(F)F | 32
28 | Cc1cccc(C(=O)Nc2ccnc(N3CCCN(Cc4cccc(O)c4)CC3)c2)c1.O=C(O)C(F)(F)F | 13
29 | Nc1c(Cl)cc(C(O)CNCCCCCOCCc2ccccc2)cc1C(F)(F)F (configuration not stated) | 96
30 | CN1CCN(c2cc(NC(=O)Nc3cccc(Cl)c3Cl)ccc2Cl)CC1.Cl | 21
31 | Clc1ccc(-c2cc(-c3csc(NCCN4CCOCC4)n3)on2)c(Cl)c1 | 86
32 | N#Cc1ccccc1Sc1ccccc1C(=O)Nc1ccc2ccccc2n1 | 85
33 | Cl.ON=C1CCc2cc(-c3[nH]c(-c4cccc(OCCNCc5ccc(F)cc5)c4)nc3-c3ccncc3)ccc21 | 69
34 | O=S(=O)(c1cccc(C(F)(F)F)c1)N1CCC(CO)(Cc2cccc(C(F)(F)F)c2)CC1 | 79
35 | Cl.N=c1n(Cc2ccc(Cl)cc2)c2ccccc2n1CC(O)c1ccc(Cl)c(Cl)c1 (configuration not stated) | 99
36 | Cc1[nH]c(C)c(-c2ccc(OCc3cc(F)cc(F)c3)nc2)c(=O)c1Cl | 97
37 | CN(C)CCNCc1ccc(-c2ccc(-c3nc4cc(F)ccc4[nH]3)cc2)cc1.O=C(O)C(F)(F)F | 99
